target: GST-WRKY1(266-371) (Arabidopsis thaliana, UniProt Q9SI37 266-371); test: universal protein binding microarray (PBM); transcription factors of Arabidopsis thaliana; high values mean tight binding; conditions: protein: recombinant; tags: GST; dsDNA, one strand shown
In short: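 GST-tagged proteins (NAC-domain, full-length or DNA-binding-domain) were induced in cells, with zinc acetate supplied for zinc-finger proteins, then purified on glutathione–Sepharose 4B. Each was tested in duplicate at 200 to 500 nM final on custom all-10-mer Agilent 4 × 180K arrays rendered double-stranded by primer extension. The binding value is the normalised enrichment score (E-score) across gapped and ungapped 8-mers.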

Chain of GST-WRKY1(266-371) (Q9SI37 266-371): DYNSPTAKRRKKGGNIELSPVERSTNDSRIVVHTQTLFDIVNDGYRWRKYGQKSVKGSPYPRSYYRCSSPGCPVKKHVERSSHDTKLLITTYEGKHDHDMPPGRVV

Question: For CGTCTGAC, which binding signal is on record?
Answer: 0.418 E-score

Question: How did the binding signal turn out when CGGTCATA was run?
Answer: 0.415 E-score

Question: With GCGGTCAA as the sequence, how does the binding signal read?
Answer: 0.487 E-score

Question: Which binding signal does the source give for AGGTCGTC here?
Answer: 0.416 E-score

Question: How did the binding signal turn out when AAGACCGG was run?
Answer: 0.428 E-score

Question: How did the binding signal turn out when AAGTCCAC was run?
Answer: 0.418 E-score

Question: CCTGGTCA was tested. Which binding signal did it give?
Answer: 0.454 E-score

Question: Which binding signal does the source give for AGTCAGCA here?
Answer: 0.432 E-score

Question: With AAGACCAG as the sequence, how does the binding signal read?
Answer: 0.427 E-score

Question: ACGACCAG was tested. Which binding signal did it give?
Answer: 0.403 E-score

Question: With GTCTTTGA as the sequence, how does the binding signal read?
Answer: 0.411 E-score

Question: AGTCGGTC was tested. Which binding signal did it give?
Answer: 0.403 E-score

Question: With AGGGTCAG as the sequence, how does the binding signal read?
Answer: 0.403 E-score

Question: For GCTCTGAC, which binding signal is on record?
Answer: 0.403 E-score

Question: TGACCTCA was tested. Which binding signal did it give?
Answer: 0.41 E-score

Question: CCAGGTCA was tested. Which binding signal did it give?
Answer: 0.408 E-score

Question: Which binding signal does the source give for CTGACCTA here?
Answer: 0.413 E-score

Question: ATCGGTCA was tested. Which binding signal did it give?
Answer: 0.451 E-score

Question: With GCGAGTCA as the sequence, how does the binding signal read?
Answer: 0.414 E-score

Question: How did the binding signal turn out when AGGGGTCA was run?
Answer: 0.415 E-score

Question: Which binding signal does the source give for CGGTCCAC here?
Answer: 0.434 E-score

Question: With GGTCGTCA as the sequence, how does the binding signal read?
Answer: 0.41 E-score

Question: For CTATGACC, which binding signal is on record?
Answer: 0.412 E-score

Question: ATAGGTCA was tested. Which binding signal did it give?
Answer: 0.409 E-score

Question: How did the binding signal turn out when GGGTCAGA was run?
Answer: 0.432 E-score

Question: Which binding signal does the source give for CAGGTCAA here?
Answer: 0.484 E-score

Question: CGGAGTCA was tested. Which binding signal did it give?
Answer: 0.405 E-score

Question: With TGACCGCA as the sequence, how does the binding signal read?
Answer: 0.429 E-score

Question: How did the binding signal turn out when CGGTCGTC was run?
Answer: 0.41 E-score

Question: With CGATTGAC as the sequence, how does the binding signal read?
Answer: 0.443 E-score

Question: With CAAGGTCA as the sequence, how does the binding signal read?
Answer: 0.425 E-score

Question: GGCGGTCA was tested. Which binding signal did it give?
Answer: 0.428 E-score

Question: For CAAGACCG, which binding signal is on record?
Answer: 0.405 E-score

Question: Which binding signal does the source give for AACGGTCA here?
Answer: 0.435 E-score

Question: For GCTGGTCA, which binding signal is on record?
Answer: 0.452 E-score

Question: CTTGGTCA was tested. Which binding signal did it give?
Answer: 0.429 E-score

Question: For CCGGTCAG, which binding signal is on record?
Answer: 0.44 E-score

Question: AGTCAGCG was tested. Which binding signal did it give?
Answer: 0.453 E-score

Question: Which binding signal does the source give for ATGCTGAC here?
Answer: 0.41 E-score

Source: article PMC4081100, “A DNA-binding-site landscape and regulatory network analysis for NAC transcription factors in Arabidopsis thaliana”
